# Potency and affinity values are given separately. A number with no mark means an inactive call.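 Rule for the calls: active = fitted half-maximal concentration for loss of cell signal no higher than twice the top valid tested concentration; inconclusive = flat curve at 30 to 70% inhibition, or poor fit; inactive = flat within 30%, signal rise, or potency above limit.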
# Test: cytotoxicity toward MDA-MB-231 breast cancer cells – cell-based, CellTiter-Glo luminescence, cherry-pick, cytotoxicity control for RAD54 inhibitor project, dose response (AID 651692);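 note: 0% = median of sample compound wells and -100% = staurosporine control wells; more negative values mean stronger loss of viable cell signal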
# Settings: MDA-MB-231 viability, 24 h; series mostly up to 26 µM; activity change, negative = growth inhibition: at the top concentration
row,SMILES,"activity change, negative = growth inhibition [%]"
1,CCN(CC)CC(O)c1ccc2ccc3ccc(O)cc3c2c1 (centres undefined),-4.8
2,COc1ccccc1CNC(=O)c1cccs1,-3.64
3,COc1cc(NC(=O)c2cccnc2Sc2ccc(C)c(C)c2)cc(OC)c1OC,8.68
4,c1ccc(-c2nc(NCCCN3CCOCC3)c3ccccc3n2)cc1,4.75
5,O=C(Nc1cccc([N+](=O)[O-])c1)c1cc(S(=O)(=O)N2CCOCC2)cs1,10.7
6,CCC(=O)N(Cc1cc2cc(OC)ccc2[nH]c1=O)c1cc(C)ccc1C,4.92
7,CC(=O)Nc1cc(-c2ccc(N3CCN(C)CC3)cc2)cn2c(-c3ccc(S(C)(=O)=O)cc3)cnc12,-10.1
8,COc1ccc(Nc2c3ccccc3nc3ccccc23)cc1,-8.98
9,C(=C/c1nccc2c1[nH]c1ccccc12)/c1ccc2c(c1)OCO2,-17.9
10,CN(C)CCNC(=O)c1cc2c(=O)n(C)c3ccccc3c2n1C,6.67
11,NCc1csc(Nc2nncc3ccccc23)n1,9.15
12,CCn1c(=O)c2cc(C(=O)NCCN(C)C)sc2c2ccccc21,-8.99
13,CCn1c(=N)c(C(=O)NCCCOC)cc2c(=O)n3cccc(C)c3nc21,5.29
14,CCN(CC)CCCNC(=O)c1cc2c(=O)n(C)c3ccccc3c2n1C,-6.68
15,CC1CCc2sc3nc(N4CCN(CCO)CC4)n4ncnc4c3c2C1 (centres undefined),-3.77
16,CN(C)CCCN1C(=O)c2cccc3cccc(c23)C1=O,10.8
17,COc1ccc(Cl)c2sc(N(CCN(C)C)C(=O)C3=COCCO3)nc12,3.13
18,CC(=O)Nc1cc(-c2ccc(N3CCN(C)CC3)cc2)cn2c(-c3cccc(C(C)=O)c3)cnc12,-11
19,CSc1nc(SCC(N)=O)c2c3c(sc2n1)CN(C)CC3,-1.15
20,COc1cccc(-c2nc(N3CCN(Cc4ccccc4)CC3)c3ccccc3n2)c1O,9.26

row,SMILES,"activity change, negative = growth inhibition [%]"
1,COc1ccc2nc3cc(Cl)ccc3c(Nc3cc(CN4CCCC4)c(O)c(CN4CCCC4)c3)c2n1,11.3
2,Cc1nc2ccccc2c2oc(C(=O)NCCN3CCCCC3C)cc12 (centres undefined),7.34
3,Cc1[nH]ccc2c1[nH]c1cc(=O)ccc12,-0.052
4,Cc1ccc(-c2nc(NCCCO)c3ccccc3n2)cc1,-3.38
5,OC1CCCN(Cc2c3ccccc3cc3ccccc23)C1 (centres undefined),7.86
6,COc1ccc(OC)c(Nc2nc(NCCO)c3ccccc3n2)c1,6.73
7,Cc1ccc(S(=O)(=O)NCCCNS(=O)(=O)c2ccccc2[N+](=O)[O-])cc1,5.81
8,COc1ccc(CCNC(=O)c2cc3c(=O)n4ccccc4nc3n(CCCN3CCOCC3)c2=N)cc1OC,7.19
9,Cc1cccn2c(=O)c3cc(C(=O)NCCc4ccccc4)c(=N)n(CCCn4ccnc4)c3nc12,-4.6
10,C=CC(=O)Nc1ccc(N(C)c2ccnc(Nc3ccc(N4CCN(C)CC4)cc3)n2)cc1,-6.14
11,CCN(CC)CCn1c2ccccc2c2nc3ccccc3nc21,1.86
12,CCOCCCNC(=S)Nc1ccc2nc(N3CCCC3)cc(C)c2c1,-4.85
13,CCOCCCn1c(=N)c(C(=O)NCCN2CCOCC2)cc2c(=O)n3cccc(C)c3nc21,1.54
14,CCCN(CCC)CCCNC(=O)c1cc2c(-c3ccc(OC)c(OC)c3)nn(C)c2s1,6.76
15,Cc1cccc2cc3c(N)c(C#N)sc3nc12,6.75
16,O=C1c2cccc3cccc(c23)C(=O)N1CCCn1ccnc1,11.9
17,Oc1ccc(Nc2nc(N3CCCC3)c3ccccc3n2)cc1,-10.4
18,COc1ncccc1-c1cc2nc(NCCCN(C)C)n(C)c(=O)c2s1,6.33
19,O=c1c2ccccc2oc2ccc(NCCCN3CCOCC3)cc12,9.85

# Source: PubChem BioAssay AID651692 (Broad Institute, 2012)
